SMILES strings stand for the structures. Active and inactive are the calls of the source.

A short description of test [1]: small molecules captured by biotinylated probe aFSTL3 – biochemical, small-molecule microarray, fluorescence 635/667, stem cell growth factor project, primary screen (AID 1064).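 Also: measures binding of the biotinylated anti-FSTL3 antibody to printed compounds.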 Particulars: higher = more signal.
Test [2] in a line: binders from COS7 lysate, DM2A8 probe, primary screen, torsin A project, cell lysate, small-molecule microarray, fluorescence 635/667 (AID 1065). Particulars: higher = more signal, COS7 lysate expressing mutant human TOR1A.
Test [3] is described as follows: small molecules captured by biotinylated probe aFGF2 – biochemical, small-molecule microarray, fluorescence 635/667, stem cell growth factor project, primary screen (AID 1067).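 Also: measures binding of biotinylated aFGF2 protein to printed compounds on slides; z-score merges feature fluorescence and signal-to-noise across triplicate slides.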 Particulars: higher = more signal.
The nature of test [4]: small molecules captured by biotinylated probe aFGF10 – biochemical, small-molecule microarray, fluorescence 635/667, stem cell growth factor project, primary screen (AID 1071).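 Also: score merges 667 nm spot intensity and signal to noise from triplicate slides.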 Particulars: higher = more signal.
For test [5], the target named is Neurogenic locus notch homolog protein 2 (Homo sapiens) (UniProt Q04721). Description: small molecules binding Notch2 protein – biochemical, small-molecule microarray, 635 nm fluorescence, stem cell growth factors, primary screen (AID 1073). Particulars: higher = more signal.
Chain of Neurogenic locus notch homolog protein 2 (Homo sapiens) (Q04721 whole entry, looked up, canonical isoform): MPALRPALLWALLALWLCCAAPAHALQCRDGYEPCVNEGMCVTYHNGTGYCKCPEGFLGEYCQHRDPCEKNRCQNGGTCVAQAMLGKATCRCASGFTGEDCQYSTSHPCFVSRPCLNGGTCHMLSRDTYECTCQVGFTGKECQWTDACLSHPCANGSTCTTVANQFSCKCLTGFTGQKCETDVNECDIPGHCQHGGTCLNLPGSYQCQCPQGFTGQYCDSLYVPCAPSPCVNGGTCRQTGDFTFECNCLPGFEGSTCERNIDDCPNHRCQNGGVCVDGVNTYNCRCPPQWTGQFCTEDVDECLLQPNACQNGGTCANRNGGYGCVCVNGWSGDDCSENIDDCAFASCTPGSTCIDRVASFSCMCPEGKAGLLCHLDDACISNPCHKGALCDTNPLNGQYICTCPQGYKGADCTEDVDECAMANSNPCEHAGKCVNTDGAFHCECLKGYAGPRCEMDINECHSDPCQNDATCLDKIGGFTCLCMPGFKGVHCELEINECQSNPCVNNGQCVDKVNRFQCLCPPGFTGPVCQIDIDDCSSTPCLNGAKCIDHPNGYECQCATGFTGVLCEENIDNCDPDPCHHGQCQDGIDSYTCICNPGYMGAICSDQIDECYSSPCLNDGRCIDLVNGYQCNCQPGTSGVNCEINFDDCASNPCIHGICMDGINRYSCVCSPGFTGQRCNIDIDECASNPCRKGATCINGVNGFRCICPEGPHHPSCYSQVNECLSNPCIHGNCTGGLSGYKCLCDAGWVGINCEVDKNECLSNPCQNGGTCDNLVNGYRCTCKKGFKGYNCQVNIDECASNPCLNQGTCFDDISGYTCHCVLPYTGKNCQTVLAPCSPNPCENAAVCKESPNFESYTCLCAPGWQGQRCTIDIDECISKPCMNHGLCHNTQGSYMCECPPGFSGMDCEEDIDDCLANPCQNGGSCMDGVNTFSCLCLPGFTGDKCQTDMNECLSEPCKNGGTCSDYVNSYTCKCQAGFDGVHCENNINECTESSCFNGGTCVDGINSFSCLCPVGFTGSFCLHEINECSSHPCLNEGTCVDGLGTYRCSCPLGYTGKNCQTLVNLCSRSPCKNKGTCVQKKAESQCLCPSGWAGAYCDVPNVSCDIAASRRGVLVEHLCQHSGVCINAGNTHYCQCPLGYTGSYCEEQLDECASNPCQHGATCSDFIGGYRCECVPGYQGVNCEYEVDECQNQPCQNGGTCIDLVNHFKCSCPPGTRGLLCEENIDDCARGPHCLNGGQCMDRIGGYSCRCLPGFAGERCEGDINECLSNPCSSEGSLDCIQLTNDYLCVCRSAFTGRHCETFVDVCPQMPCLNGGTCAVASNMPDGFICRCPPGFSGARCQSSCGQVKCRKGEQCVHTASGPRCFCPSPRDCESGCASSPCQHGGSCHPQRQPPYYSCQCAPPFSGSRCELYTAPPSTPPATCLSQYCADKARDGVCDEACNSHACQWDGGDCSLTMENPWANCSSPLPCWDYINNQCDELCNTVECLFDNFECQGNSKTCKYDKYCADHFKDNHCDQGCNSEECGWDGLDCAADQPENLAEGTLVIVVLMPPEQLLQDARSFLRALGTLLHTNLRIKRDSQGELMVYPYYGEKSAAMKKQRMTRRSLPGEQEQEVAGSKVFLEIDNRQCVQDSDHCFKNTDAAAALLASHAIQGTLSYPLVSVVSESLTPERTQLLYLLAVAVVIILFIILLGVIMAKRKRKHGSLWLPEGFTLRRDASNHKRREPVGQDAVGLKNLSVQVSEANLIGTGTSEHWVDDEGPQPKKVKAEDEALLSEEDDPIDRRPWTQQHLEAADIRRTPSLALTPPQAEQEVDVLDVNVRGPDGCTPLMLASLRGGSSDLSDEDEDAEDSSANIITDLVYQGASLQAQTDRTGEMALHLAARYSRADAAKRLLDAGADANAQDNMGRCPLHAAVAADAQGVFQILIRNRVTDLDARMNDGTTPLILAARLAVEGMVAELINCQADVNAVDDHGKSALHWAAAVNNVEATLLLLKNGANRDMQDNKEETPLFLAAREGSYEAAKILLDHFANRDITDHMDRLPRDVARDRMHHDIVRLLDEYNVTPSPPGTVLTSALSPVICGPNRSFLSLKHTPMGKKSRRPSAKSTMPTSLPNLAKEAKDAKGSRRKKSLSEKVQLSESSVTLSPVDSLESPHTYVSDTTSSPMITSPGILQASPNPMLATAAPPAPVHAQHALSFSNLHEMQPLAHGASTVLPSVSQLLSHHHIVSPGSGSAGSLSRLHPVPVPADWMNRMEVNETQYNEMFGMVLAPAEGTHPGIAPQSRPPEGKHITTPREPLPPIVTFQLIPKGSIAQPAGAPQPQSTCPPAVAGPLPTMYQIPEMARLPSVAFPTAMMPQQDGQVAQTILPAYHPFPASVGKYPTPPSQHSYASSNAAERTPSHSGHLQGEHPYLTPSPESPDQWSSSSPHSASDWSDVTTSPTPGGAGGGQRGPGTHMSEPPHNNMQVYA
Test [6] has as its target Pro-neuregulin-1, membrane-bound isoform (Homo sapiens) (UniProt Q02297). Description: small molecules binding neuregulin-1 protein – biochemical, small-molecule microarray, fluorescence 635/667, psychiatric disease protein project, primary screen (AID 1075).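 Also: score combines 667 nm spot fluorescence with signal to noise.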 Particulars: NRG1 binding, 635 nm fluorescence, higher = more signal.
Test [7] concerns Neuregulin-1 EGF-like domain. Description: small molecules binding NRG1 EGF domain – biochemical, small-molecule microarray, 635 nm fluorescence, primary screen (AID 1081).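 Also: binding of the protein to compounds printed on small-molecule microarray slides.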 Particulars: higher = more signal.
A short description of test [8]: FRG1 expression reporter modulators in myotubes – cell-based, C2C12 myotubes, firefly/Renilla luciferase, luminescence, FRG1 inhibition for FSHD, primary screen (AID 1084). Particulars: FRG1 promoter luciferase, higher = more signal, called active from +8 up or from −8 down.
The nature of test [9]: small molecules captured by biotinylated probe aFST – biochemical, small-molecule microarray, fluorescence 635/667, stem cell growth factor project, primary screen (AID 1086).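 Also: score merges 667 nm fluorescence with signal-to-noise of each printed compound spot.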 Particulars: higher = more signal.
Test [10] can be described thus: binders of probe aHhip on microarray, primary screen, stem cell growth factor project, biochemical, small-molecule microarray, fluorescence 635/667 (AID 1087).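 Also: score merges spot fluorescence at 667nm with spot signal to noise ratio.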 Particulars: higher = more signal.

Chain of Pro-neuregulin-1, membrane-bound isoform (Homo sapiens) (Q02297 whole entry, looked up, the tested form may be a part, canonical isoform): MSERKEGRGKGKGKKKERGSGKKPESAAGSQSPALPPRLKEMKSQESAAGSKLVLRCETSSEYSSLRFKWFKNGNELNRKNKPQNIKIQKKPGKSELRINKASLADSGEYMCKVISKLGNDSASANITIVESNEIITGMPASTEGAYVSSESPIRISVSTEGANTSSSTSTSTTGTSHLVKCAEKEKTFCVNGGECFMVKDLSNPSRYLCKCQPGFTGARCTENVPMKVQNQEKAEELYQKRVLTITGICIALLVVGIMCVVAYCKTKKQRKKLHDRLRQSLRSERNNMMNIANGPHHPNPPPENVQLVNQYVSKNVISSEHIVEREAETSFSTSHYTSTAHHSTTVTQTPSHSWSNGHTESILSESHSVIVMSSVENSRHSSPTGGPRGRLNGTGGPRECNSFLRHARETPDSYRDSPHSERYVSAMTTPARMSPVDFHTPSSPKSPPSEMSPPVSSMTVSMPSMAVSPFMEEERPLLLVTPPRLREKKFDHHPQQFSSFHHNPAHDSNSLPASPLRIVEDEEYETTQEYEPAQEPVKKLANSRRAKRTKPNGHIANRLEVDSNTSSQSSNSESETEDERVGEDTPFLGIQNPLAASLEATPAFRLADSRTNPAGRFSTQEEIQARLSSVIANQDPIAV

As to `C=C[C@H](COC(C)=O)N(C(=O)OC(C)(C)C)S(=O)(=O)c1ccc(Br)cc1`, the composite z-score in test [1] is 0.726; in [2], 0.303; in [3] it was 0.278; in [4], 0.348; in [5], 1.33; in test [6] it was -0.243. Moreover, the composite z-score amounted to 0.652 in [7], 1.23 in test [9] and 0.32 in test [10]. Further, in [8], the z-score was -1.89 (inactive).
`COc1ccc(C(O)C2C=CC3C(=O)N(C)C(=O)C3N2N2CCCCC2)c2ccccc12` (stereo not given): the composite z-score in test [1] is -0.226; in test [2] it was 0.0595; in [3], 0.192; in test [4], 0.988; in [5], 1.65; in [6], 1.27. Further, the composite z-score is 1.07 in [7], 0.858 in [9] and 0.176 in [10]. In addition, the z-score in [8] was -0.292 (inactive).
Consider `CN(C)CCCNC(=O)[C@@]1(C)c2ccccc2C(=O)N(Cc2cc(F)cc(C(F)(F)F)c2)[C@H]1c1ccc(CO)cc1`, for which the composite z-score in test [1] is -0.0117; in test [2], -0.224; in test [3] it was -0.144; in test [4], -0.681; in [5], -1.23; in test [6], 1.05. For the same molecule, the composite z-score in [7] was -0.164; in test [9], -0.641; in test [10] it was -0.132. Besides, in [8], the z-score was -0.712 (inactive).
For `COc1ccc([Si](C)(C)[C@H]2[C@H](CCO)O[C@@]3(C(=O)N(C)c4c(Br)cc(C)cc43)[C@@H]2C)cc1`, the composite z-score in test [1] is 0.107; in test [2], 0.325; in test [3], -0.116; in test [4], 0.243; in test [5] it was 0.432; in test [6], 0.679. For the same molecule, the results for the composite z-score in [7], in test [9] and in test [10] were 1.12, 0.299 and -0.196, respectively. Besides, in [8], the z-score is -2.14 (inactive).
With `COC(=O)[C@@]1(Cc2ccc(F)cc2)[C@H]2c3cc(C(=O)N(C)C)n(Cc4nc5ccccc5[nH]4)c3C[C@H]2CN1C(=O)c1ccccc1`, the composite z-score in [1] is 0.258; in test [2] it was -1.35; in test [3], 0.349; in test [4], 0.841; in test [5], 1.66; in [6], 2.13. Further, the composite z-score was 1.13 in test [7], 1.36 in test [9] and -0.139 in test [10]. Besides, the z-score in test [8] is -0.169 (inactive).
As for `COCCOC(=O)N1C(=O)[C@@]2(c3cc(C#CCCO)ccc31)[C@H](C(=O)Nc1nc3ccccc3s1)[C@H]1C(=O)O[C@H](c3ccccc3)[C@H](c3ccccc3)N1[C@@H]2c1ccc(OCCO)cc1`, the composite z-score was -0.221 in [1]; 0.787 in [2]; -0.0824 in test [3]; 0.871 in [4]; 1.19 in test [5]; 0.991 in test [6]. Further, the composite z-score worked out at 1.07 in test [7], 0.464 in [9] and 0.0176 in [10]. Also, the z-score in test [8] was 1.2 (inactive).
For `O=C1OCCC/C=C\[C@H]2OC34C=CCN(c5ccc6ccccc6c5)C(=O)[C@H]3N(CCCCCCO)C(=O)[C@@H]4C12` (stereo not given in full), the composite z-score in [1] is 0.221; in [2] it was -0.295; in [3], -0.0824; in [4], -0.648; in test [5] it was -1.15; in test [6], -0.177. In addition, the composite z-score in test [7] is 1.25; in test [9], -0.307; in test [10] it was -0.0239. In addition, the z-score in [8] is -0.824 (inactive).
For `C=CC[C@]1(C(=O)N2CCCCC2)N=C(c2ccc(OCCCO)cc2)O[C@H]1c1ccccc1`, the composite z-score in test [1] came to 1.08; in [2], 0.785; in test [3] it was 0.0472; in test [4], 0.452; in test [5], 0.668; in [6] it was 1.77. Also, the composite z-score in [7] was 1.17; in [9], 1.63; in [10] it was 1.27. Also, the z-score in test [8] was -1.11 (inactive).
For `CC(C)N1C(=O)c2ccccc2[C@](C)(C(=O)NCc2ccccc2)[C@@H]1c1ccc(CO)cc1`, the composite z-score in test [1] was 0.197; in test [2], 0.0699; in test [3], -0.157; in [4] it was -0.158; in [5] it was -0.463; in test [6], -1.06. The composite z-score in [7] is 0.744; in test [9], -0.27; in test [10], -0.0994. In addition, the z-score in test [8] was -1.03 (inactive).
Turning to `Cc1ccc(S[C@]2(C(=O)NCC(C)C)CC(=O)N(Cc3cc(C(F)(F)F)cc(C(F)(F)F)c3)[C@@H]2c2ccc(CO)cc2I)cc1`, the composite z-score in test [1] was 1.61; in test [2], -0.367; in test [3] it was -0.113; in [4], -0.637; in [5] it was -1.1; in test [6], 1.13. For the same molecule, the composite z-score in [7] was 0.102; in [9], 0.0584; in test [10], -0.216. Also, the z-score in test [8] is -0.286 (inactive).
For the molecule `CCN(CC)c1ccc(N2CC=CC34O[C@@H]5/C=C\CCCOC(=O)C5[C@H]3C(=O)N(CCO)[C@@H]4C2=O)cc1` (stereo not given in full), the composite z-score in test [1] was 0.244; in [2] it was -0.542; in test [3], -0.0785; in test [4], -0.715; in test [5] it was -1.24; in [6] it was 1.84. Also, the results for the composite z-score in test [7], in test [9] and in [10] were 0.632, -0.584 and -0.0061, respectively. The z-score in test [8] is 0.599 (inactive).
Turning to `CC1(C)[C@@H]2CC(C(O)C3C=CC4C(=O)N(c5ccccc5)C(=O)C4N3Nc3ccccc3)=C[C@H]1C2` (stereo not given in full), the composite z-score was 0.11 in test [1]; -0.6 in test [2]; 0.062 in [3]; 0.45 in test [4]; 1.03 in test [5]; 1.15 in test [6]. Besides, the composite z-score in test [7] is 0.886; in [9], 0.889; in test [10], 0.142. Besides, in test [8], the z-score is -0.559 (inactive).
On to `C#CCN(CC1=CCCCC1)[C@H](c1ccccc1Br)[C@@H](O)Cc1ccccc1`, for which the composite z-score in test [1] was 0.727; in [2] it was 0.518; in [3] it was -0.176; in [4], -0.123; in test [5], -0.978; in [6] it was 0.251. The composite z-score in test [7] is 0.928; in test [9], -0.967; in [10], -0.166. Also, in [8], the z-score was -2.16 (inactive).
Consider `C=C(CCCC)C(=O)CC[C@@H](OC(=O)c1cccnc1)c1ccc(CO)o1`, for which the composite z-score in test [1] is -0.45; in test [2], 0.0802; in test [3], -0.008; in [4], 0.601; in test [5], 0.88; in test [6], 1.05. In addition, the composite z-score in [7] amounted to 1.07; in test [9] it was 0.391; in test [10] it was 0.122. The z-score in test [8] was -0.434 (inactive).
